KDM5B inhibitor – blocks human KDM5B histone demethylase activity; hit rate 2.6% among 220,000; AID 1347165; Potency, µM (titrated, usually from 57.7 µM), actives largely listed as inhibitors; Q9UGL1; KDM5B demethylase, FDH-coupled NADH fluorescence (FDH is formaldehyde dehydrogenase); active = well fitted inhibition curve with a large enough effect; note: 0% is about no effect; nearly all actives have a fitted effect of over 70% in size
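KDM5BΔAP (200 nM final) in 50 mM HEPES pH 7.5, 0.01% Tween-20 was preincubated 10 min at RT with compound over a concentration range. Substrate mix (H3K4me3 12.5 µM, α-KG 25 µM, Fe²⁺, ascorbate, NAD⁺, FDH) was added, and NADH fluorescence change over 30 min gave dose-response curves.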
Numbers without * were called inactive. The full list was thinned out, with hits kept by preference. Potency is the fitted concentration of half-maximal effect.

For CC1CCN(Cc2ccc(CNc3ncccc3C#N)cc2)CC1 the results were KDM5B inhibitor inactive.
`Cc1cn2nc(C(=O)NCc3ccccc3F)cc2c(N2CCCC2)n1` gave KDM5B inhibitor 25.1µM*.
For CC(=O)Nc1ccc(OCC(=O)NCc2ccc(N3CCOCC3)cc2)nc1 the results were KDM5B inhibitor inactive.
`Fc1ccccc1CN1CCNc2cc(Nc3ccccc3)ncc2C1` gave KDM5B inhibitor inactive.
Screening Cc1ccc(S(=O)(=O)N2CCN(C(=O)CN3CCCCC3)C2c2ccccc2)cc1 (stereo not drawn) returned KDM5B inhibitor inactive.
CN(C)C(=O)c1nc(-c2ccccc2)c2ccccn12 was read as KDM5B inhibitor inactive.
CC(C)CNC(=O)c1cc(C2CC2)nc2onc(C3CCCNC3)c12 (stereo not drawn) was read as KDM5B inhibitor inactive.
Cc1ccc(CN(C)C(=O)c2sc3nc(C(C)(C)C)nc(C)c3c2C)o1 was read as KDM5B inhibitor inactive.
For CN(c1ccc2sc(C(=O)NC3CCCC3)cc2c1)S(=O)(=O)c1ccc(Cl)cc1 the results were KDM5B inhibitor inactive.
For O=C(NC1CC1)c1cccc(NC(=O)C2CCN(S(=O)(=O)c3ccc4c(c3)CCCC4)CC2)c1 the results were KDM5B inhibitor inactive.
For COCC(=O)N[C@H]1CO[C@H]2[C@@H]1OC[C@@H]2Nc1nccc(-c2ccc(OC)cc2)n1 the results were KDM5B inhibitor 35.5µM*.
`O=C(NCCCn1cccn1)C1CCN(C(=O)N2CC3CC(C2)[C@H]2CCCC(=O)N2C3)CC1` (stereo partly drawn) gave KDM5B inhibitor inactive.
`COc1ccc2[nH]c3c(c2c1)CCN(C)C31CCN(C(=O)c2cccnc2)CC1` gave KDM5B inhibitor inactive.
`Cc1ccc(NC2(c3nnnn3-c3c(C)cccc3C)CCCC2)cc1` gave KDM5B inhibitor inactive.
Screening O=C(NCc1ccc(F)cc1)C1=NOC2CN(C(=O)C3CC3)CC12 (stereo not drawn) returned KDM5B inhibitor inactive.
Screening COc1ccccc1C1CC(c2ccccc2NS(C)(=O)=O)=NN1C(=O)c1ccco1 (stereo not drawn) returned KDM5B inhibitor inactive.
For CCCCn1nc(C(=O)NCCc2ccc(S(N)(=O)=O)cc2)c2ccccc2c1=O the results were KDM5B inhibitor inactive.
Screening CC(CC(=O)O)c1ccc(C(F)(F)F)cc1 (stereo not drawn) returned KDM5B inhibitor inactive.
Screening O=C(Cn1ccc2cc(Cl)ccc21)Nc1ccc2c(c1)OCO2 returned KDM5B inhibitor inactive.
Cc1ccc(C2Cn3nnc(-c4noc(-c5cccc(N(C)C)c5)n4)c3CO2)cc1 (stereo not drawn) was read as KDM5B inhibitor 22.4µM*.
Screening Cc1noc(C)c1COC(=O)/C=C/c1ccc(Br)o1 returned KDM5B inhibitor inactive.
COCC(=O)N1CCN(c2nc3ncccc3o2)CC1 was read as KDM5B inhibitor 31.6µM*.
`CN(Cc1ccc(C(=O)NCC(F)(F)F)cc1)c1nc2ccccc2o1` gave KDM5B inhibitor inactive.
COc1cc(-c2onc(C)c2C(=O)NCCCOC(C)C)cc(OC)c1OC was read as KDM5B inhibitor 31.6µM*.
`CC(C)c1cccc(C(C)C)c1NC(=O)c1ccccc1Sc1ccccc1C#N` gave KDM5B inhibitor inactive.
`C=CCNC(=O)c1ccc(CNC(N)=O)cc1` gave KDM5B inhibitor inactive.
Screening Cc1ccc(CNC(=O)c2ccc3c(c2)CN(Cc2ccc(O)c(F)c2)CCO3)cc1 returned KDM5B inhibitor inactive.
For N#CC1=C(N)OC2=C(C(=O)CCC2)C1c1ccc(C#N)cc1 (stereo not drawn) the results were KDM5B inhibitor inactive.
`COc1ccc(-c2cc(C(=O)NC3CC3)c3c(C4CCCN4)noc3n2)cc1` (stereo not drawn) gave KDM5B inhibitor 79.4µM*.
Screening Cc1noc(C)c1CCC(=O)NC1CCCc2c1[nH]c1ccccc21 (stereo not drawn) returned KDM5B inhibitor 28.2µM*.
`CC(C)Cc1ccc(C(C)NC(=O)C2CC2)cc1` (stereo not drawn) gave KDM5B inhibitor inactive.
For O=C(NCc1cccnc1)C(=O)NCC(c1ccco1)N1CCOCC1 (stereo not drawn) the results were KDM5B inhibitor inactive.
For N#Cc1nccnc1N1CCN(C2CCC3(CCNCC3)CC2)CC1 the results were KDM5B inhibitor 22.4µM*.
`COc1cccc2cc(-c3nc(-c4cccs4)no3)c(=O)oc12` gave KDM5B inhibitor inactive.
For Cc1ccc(C)c(NC(NC(=O)C(C)C)C(Cl)(Cl)Cl)c1 (stereo not drawn) the results were KDM5B inhibitor inactive.
For CC(SC1CCCCC1)C(=O)Nc1cccc(C#N)c1 (stereo not drawn) the results were KDM5B inhibitor inactive.
For O=C1CCCC2=C1C(c1ccc(F)cc1F)Nc1nonc1N2 (stereo not drawn) the results were KDM5B inhibitor inactive.
COc1ccc(NC(=O)N2C[C@@H](F)C[C@H]2C(=O)N2CCc3ccccc3C2)c(C)c1 was read as KDM5B inhibitor inactive.
`CCCCn1c(CN2CCN(C(=O)c3ccco3)CC2)nc2c1c(=O)[nH]c(=O)n2Cc1ccccc1` gave KDM5B inhibitor inactive.
CCCC1CCC(C)CC1O (stereo not drawn) was read as KDM5B inhibitor inactive.
Screening COc1ccccc1-c1ccnc(N[C@H]2CO[C@H]3[C@@H]2OC[C@@H]3NS(=O)(=O)c2ccc(NC(C)=O)cc2)n1 returned KDM5B inhibitor inactive.
For COc1cccc(N2CCN(C(=O)c3c(C)oc4ncnc(N5CCOCC5)c34)CC2)c1 the results were KDM5B inhibitor inactive.
`O=C(CCc1nnn2c1CN(C(=O)Nc1ccc3c(c1)OCCO3)CC2)N1CCCC1` gave KDM5B inhibitor inactive.
Screening O=C(O)c1ccc(-c2cccc(O)c2)cc1 returned KDM5B inhibitor inactive.
For CCOc1ccc(OCCSc2nc3cc(S(=O)(=O)N(C)C)ccc3o2)cc1 the results were KDM5B inhibitor inactive.
O=C(Nc1ccccc1)c1cnc2c(c1)N([S+](=O)([O-])c1cccnc1)CCC2 was read as KDM5B inhibitor inactive.
For COc1ccc(Cl)cc1S(=O)(=O)Nc1c(N2CCCC2)c2ccccc2oc1=O the results were KDM5B inhibitor inactive.
CC(Sc1ncc(-c2ccccc2)o1)C(=O)NCc1ccc(F)cc1 (stereo not drawn) was read as KDM5B inhibitor inactive.
CC(=O)N1CCC([C@@H]2CN(C3CCSCC3)C[C@H]2CO)CC1 was read as KDM5B inhibitor inactive.
Screening CCc1ccc2nc(Nc3nc(CSc4ccc(C)cc4)cc(=O)[nH]3)nc(C)c2c1 returned KDM5B inhibitor inactive.
O=C1c2cc(N3CCOCC3)nc(-c3ccc(F)cc3)c2CN1CC1CC1 was read as KDM5B inhibitor 39.8µM*.
O=C(c1nnn2c1COC(c1ccc(Cl)cc1)C2)N1CCN(C(=O)c2c(F)cccc2F)CC1 (stereo not drawn) was read as KDM5B inhibitor inactive.
For O=C(N[C@H](C1CCNCC1)C1CC(O)C1)c1cccc(=O)[nH]1 (stereo partly drawn) the results were KDM5B inhibitor 22.4µM*.
COCC(=O)N1CCC2(CC1)NCCc1c2[nH]c2ccccc12 was read as KDM5B inhibitor inactive.
Screening COCCCNC(=O)C1(C)CN(Cc2ccccc2)Cc2ccc(NCC(C)C)nc21 (stereo not drawn) returned KDM5B inhibitor inactive.
CC(=O)Nc1ccc(NC(=O)CN(C)Cc2ccc(C(F)(F)F)cc2)cc1 was read as KDM5B inhibitor inactive.
Screening Cc1ccc(-c2cc(C(=O)N3CCC(Cc4nncn4CC4CC4)CC3)c3ccccc3n2)cc1C returned KDM5B inhibitor 22.4µM*.
